# Data published in ChEMBL document CHEMBL1961873, “Compounds: GSK PKIS; Assays: Nanosyn kinase panel” (2012).
# “And” between values parts separate entries of the source, which are not always exact repeats. Identical values can stand only once.
# Key:
# [1] = target: Protein kinase C gamma type (Homo sapiens) (UniProt P05129); conditions: at 1 µM;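 note: each value is an averaged percent inhibition of the enzyme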
# [2] = target: T1, Protein kinase C iota type (Homo sapiens) (UniProt P41743); conditions: at 0.1 µM
# T1 sequence (whole entry): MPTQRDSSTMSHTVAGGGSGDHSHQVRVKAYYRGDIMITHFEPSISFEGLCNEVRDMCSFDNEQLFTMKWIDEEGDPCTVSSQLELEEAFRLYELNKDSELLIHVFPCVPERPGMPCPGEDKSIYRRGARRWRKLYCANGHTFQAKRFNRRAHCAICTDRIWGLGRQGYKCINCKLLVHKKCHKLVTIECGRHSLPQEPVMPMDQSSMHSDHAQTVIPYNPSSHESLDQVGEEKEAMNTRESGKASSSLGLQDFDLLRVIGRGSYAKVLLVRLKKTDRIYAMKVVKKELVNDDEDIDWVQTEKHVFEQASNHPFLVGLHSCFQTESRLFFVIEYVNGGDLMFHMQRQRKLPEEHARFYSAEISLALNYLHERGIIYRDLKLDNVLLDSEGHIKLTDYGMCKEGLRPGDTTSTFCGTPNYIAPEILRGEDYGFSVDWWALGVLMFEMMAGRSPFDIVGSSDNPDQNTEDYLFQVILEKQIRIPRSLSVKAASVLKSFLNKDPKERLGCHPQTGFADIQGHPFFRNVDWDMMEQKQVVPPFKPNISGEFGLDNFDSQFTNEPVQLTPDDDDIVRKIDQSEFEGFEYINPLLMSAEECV
# [3] = target: T1, Protein kinase C iota type (Homo sapiens); conditions: at 1 µM
# [4] = target: Protein kinase C theta type (Homo sapiens) (UniProt Q04759); conditions: at 0.1 µM
# [5] = target: Protein kinase C theta type (Homo sapiens) (UniProt Q04759); conditions: at 1 µM
# [6] = target: Protein kinase C beta type (Homo sapiens) (UniProt P05771); conditions: at 0.1 µM
# [7] = target: Protein kinase C beta type (Homo sapiens) (UniProt P05771); conditions: at 1 µM
# [8] = target: T2, Serine/threonine-protein kinase D1 (Homo sapiens) (UniProt Q15139); conditions: at 0.1 µM
# T2 sequence (whole entry): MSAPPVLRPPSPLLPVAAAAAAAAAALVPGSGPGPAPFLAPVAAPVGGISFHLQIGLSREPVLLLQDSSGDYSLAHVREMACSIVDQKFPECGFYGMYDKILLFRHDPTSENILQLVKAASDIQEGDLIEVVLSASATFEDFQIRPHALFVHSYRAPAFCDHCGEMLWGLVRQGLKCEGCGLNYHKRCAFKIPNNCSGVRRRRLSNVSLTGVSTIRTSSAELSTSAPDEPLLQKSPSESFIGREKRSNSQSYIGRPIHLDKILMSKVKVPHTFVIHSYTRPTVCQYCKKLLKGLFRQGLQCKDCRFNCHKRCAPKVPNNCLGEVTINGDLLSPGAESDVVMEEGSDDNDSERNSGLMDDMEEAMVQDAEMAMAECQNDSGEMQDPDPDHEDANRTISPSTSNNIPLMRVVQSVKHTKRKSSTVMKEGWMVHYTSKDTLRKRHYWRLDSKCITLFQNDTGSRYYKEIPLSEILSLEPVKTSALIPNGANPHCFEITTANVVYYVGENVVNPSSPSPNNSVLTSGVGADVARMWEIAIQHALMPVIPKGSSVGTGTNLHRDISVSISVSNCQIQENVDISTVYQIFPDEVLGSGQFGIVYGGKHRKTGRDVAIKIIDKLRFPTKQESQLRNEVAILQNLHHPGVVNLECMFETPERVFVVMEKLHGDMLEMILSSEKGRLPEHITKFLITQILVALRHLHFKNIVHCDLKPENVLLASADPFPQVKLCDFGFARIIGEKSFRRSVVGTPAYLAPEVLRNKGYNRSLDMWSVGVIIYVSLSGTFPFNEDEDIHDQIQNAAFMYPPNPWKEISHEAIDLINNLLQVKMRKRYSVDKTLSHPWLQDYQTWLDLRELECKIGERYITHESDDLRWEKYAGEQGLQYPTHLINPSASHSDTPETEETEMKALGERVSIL
# [9] = target: T2, Serine/threonine-protein kinase D1 (Homo sapiens); conditions: at 1 µM
# [10] = target: T3, Serine/threonine-protein kinase D2 (Homo sapiens) (UniProt Q9BZL6); conditions: at 0.1 µM
# T3 sequence (whole entry): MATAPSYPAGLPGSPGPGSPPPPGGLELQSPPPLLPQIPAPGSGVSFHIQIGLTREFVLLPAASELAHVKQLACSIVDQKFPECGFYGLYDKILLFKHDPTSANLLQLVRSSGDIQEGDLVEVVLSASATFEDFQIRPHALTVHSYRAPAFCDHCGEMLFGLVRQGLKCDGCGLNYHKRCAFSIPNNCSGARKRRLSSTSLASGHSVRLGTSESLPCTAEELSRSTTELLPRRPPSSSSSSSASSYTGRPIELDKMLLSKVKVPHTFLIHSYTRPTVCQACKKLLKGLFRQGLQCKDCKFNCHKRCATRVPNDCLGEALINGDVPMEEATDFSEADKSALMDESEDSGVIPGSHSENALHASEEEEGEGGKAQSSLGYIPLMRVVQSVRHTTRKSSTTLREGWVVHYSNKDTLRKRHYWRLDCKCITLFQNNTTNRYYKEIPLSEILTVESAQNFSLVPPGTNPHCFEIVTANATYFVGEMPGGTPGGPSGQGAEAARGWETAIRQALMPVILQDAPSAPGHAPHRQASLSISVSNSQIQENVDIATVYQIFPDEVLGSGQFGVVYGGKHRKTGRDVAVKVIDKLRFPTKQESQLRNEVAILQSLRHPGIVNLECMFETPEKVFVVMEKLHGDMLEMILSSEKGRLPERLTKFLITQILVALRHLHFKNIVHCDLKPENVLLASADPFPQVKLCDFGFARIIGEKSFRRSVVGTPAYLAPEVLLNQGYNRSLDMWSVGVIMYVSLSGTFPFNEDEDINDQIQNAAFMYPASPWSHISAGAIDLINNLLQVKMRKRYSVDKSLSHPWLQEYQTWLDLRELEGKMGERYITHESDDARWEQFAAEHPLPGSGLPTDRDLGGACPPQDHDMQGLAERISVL
# [11] = target: T3, Serine/threonine-protein kinase D2 (Homo sapiens); conditions: at 1 µM
# [12] = target: T4, Serine/threonine-protein kinase D3 (Homo sapiens) (UniProt O94806); conditions: at 0.1 µM
# T4 sequence (whole entry): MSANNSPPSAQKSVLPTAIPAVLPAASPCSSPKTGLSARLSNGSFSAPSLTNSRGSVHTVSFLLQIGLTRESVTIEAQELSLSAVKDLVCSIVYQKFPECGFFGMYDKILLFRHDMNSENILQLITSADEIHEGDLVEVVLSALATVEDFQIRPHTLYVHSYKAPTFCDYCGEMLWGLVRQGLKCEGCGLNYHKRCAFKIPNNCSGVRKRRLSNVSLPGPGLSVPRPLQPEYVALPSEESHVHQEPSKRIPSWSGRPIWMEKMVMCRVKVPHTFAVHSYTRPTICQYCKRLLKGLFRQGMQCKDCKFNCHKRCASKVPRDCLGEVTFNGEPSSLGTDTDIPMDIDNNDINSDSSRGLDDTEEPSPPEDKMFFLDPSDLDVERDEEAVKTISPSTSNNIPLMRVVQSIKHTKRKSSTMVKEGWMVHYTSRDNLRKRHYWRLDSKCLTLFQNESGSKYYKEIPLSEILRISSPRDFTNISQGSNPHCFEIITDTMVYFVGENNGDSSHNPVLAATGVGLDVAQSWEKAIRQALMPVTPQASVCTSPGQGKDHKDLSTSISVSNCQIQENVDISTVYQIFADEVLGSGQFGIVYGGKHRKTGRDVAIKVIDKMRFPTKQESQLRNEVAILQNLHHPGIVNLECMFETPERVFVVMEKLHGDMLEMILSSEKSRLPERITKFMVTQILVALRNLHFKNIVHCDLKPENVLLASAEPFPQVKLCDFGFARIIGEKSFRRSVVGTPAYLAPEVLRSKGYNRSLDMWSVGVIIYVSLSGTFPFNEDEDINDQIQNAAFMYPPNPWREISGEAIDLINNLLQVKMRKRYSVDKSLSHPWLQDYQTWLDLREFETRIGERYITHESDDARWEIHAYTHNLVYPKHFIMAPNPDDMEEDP
# [13] = target: T4, Serine/threonine-protein kinase D3 (Homo sapiens); conditions: at 1 µM
# [14] = target: T5, cGMP-dependent protein kinase 1 (Homo sapiens) (UniProt Q13976); conditions: at 0.1 µM
# T5 sequence (whole entry): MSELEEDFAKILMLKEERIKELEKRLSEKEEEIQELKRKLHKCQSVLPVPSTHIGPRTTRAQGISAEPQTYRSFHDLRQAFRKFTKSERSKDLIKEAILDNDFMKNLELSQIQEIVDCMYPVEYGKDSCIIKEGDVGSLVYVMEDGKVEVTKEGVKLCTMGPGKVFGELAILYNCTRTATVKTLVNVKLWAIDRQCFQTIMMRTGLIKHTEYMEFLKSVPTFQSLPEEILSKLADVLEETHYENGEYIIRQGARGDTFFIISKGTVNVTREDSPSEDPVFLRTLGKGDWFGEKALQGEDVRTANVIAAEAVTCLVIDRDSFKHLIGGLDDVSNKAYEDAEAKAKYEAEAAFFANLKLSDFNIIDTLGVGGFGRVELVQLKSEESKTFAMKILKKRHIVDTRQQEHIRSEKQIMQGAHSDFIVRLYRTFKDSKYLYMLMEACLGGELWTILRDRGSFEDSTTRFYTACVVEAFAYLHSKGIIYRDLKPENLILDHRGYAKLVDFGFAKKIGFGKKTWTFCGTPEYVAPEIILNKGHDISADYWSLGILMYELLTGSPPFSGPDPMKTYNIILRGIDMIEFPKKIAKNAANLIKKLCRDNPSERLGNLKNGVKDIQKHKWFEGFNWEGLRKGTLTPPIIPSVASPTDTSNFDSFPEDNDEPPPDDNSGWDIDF
# [15] = target: T5, cGMP-dependent protein kinase 1 (Homo sapiens); conditions: at 1 µM
# [16] = target: T6, cGMP-dependent protein kinase 2 (Homo sapiens) (UniProt Q13237); conditions: at 0.1 µM
# T6 sequence (whole entry): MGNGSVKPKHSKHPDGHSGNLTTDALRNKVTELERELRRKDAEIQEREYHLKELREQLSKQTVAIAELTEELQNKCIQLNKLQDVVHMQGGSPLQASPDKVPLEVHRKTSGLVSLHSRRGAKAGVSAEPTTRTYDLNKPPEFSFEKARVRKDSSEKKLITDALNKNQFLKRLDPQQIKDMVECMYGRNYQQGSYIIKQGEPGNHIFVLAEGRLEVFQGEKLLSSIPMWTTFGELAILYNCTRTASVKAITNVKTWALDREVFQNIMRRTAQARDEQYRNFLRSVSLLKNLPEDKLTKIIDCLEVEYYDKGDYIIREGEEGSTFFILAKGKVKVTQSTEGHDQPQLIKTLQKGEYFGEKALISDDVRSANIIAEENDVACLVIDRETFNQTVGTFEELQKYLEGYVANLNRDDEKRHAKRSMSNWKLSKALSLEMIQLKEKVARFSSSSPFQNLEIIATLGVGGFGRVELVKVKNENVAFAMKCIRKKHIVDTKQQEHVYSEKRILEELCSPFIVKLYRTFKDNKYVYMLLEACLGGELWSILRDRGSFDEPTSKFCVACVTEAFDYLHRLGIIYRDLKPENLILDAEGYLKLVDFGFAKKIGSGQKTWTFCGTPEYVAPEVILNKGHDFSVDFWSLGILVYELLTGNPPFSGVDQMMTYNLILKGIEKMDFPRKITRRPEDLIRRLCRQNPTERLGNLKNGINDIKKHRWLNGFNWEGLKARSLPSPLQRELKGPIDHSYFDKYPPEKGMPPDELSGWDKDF
# [17] = target: T6, cGMP-dependent protein kinase 2 (Homo sapiens); conditions: at 1 µM
# [18] = target: T7, cAMP-dependent protein kinase catalytic subunit PRKX (Homo sapiens) (UniProt P51817); conditions: at 0.1 µM
# T7 sequence (whole entry): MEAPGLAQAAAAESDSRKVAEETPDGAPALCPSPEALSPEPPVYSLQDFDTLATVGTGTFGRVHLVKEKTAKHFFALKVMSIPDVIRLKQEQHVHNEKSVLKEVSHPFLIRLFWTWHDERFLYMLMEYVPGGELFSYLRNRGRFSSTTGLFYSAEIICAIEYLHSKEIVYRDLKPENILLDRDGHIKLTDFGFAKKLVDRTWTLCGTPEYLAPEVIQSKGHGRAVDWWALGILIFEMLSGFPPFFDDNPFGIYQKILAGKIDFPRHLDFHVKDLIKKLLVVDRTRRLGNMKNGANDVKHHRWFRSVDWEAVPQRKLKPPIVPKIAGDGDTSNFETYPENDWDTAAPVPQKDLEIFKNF
# [19] = target: T7, cAMP-dependent protein kinase catalytic subunit PRKX (Homo sapiens); conditions: at 1 µM
# [20] = target: Rho-associated protein kinase 1 (Homo sapiens) (UniProt Q13464); conditions: at 0.1 µM;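 note: values are mean percent inhibition of ROCK1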
# Rho-associated protein kinase 1 (Homo sapiens), sequence (Q13464 2-1354 limits assumed): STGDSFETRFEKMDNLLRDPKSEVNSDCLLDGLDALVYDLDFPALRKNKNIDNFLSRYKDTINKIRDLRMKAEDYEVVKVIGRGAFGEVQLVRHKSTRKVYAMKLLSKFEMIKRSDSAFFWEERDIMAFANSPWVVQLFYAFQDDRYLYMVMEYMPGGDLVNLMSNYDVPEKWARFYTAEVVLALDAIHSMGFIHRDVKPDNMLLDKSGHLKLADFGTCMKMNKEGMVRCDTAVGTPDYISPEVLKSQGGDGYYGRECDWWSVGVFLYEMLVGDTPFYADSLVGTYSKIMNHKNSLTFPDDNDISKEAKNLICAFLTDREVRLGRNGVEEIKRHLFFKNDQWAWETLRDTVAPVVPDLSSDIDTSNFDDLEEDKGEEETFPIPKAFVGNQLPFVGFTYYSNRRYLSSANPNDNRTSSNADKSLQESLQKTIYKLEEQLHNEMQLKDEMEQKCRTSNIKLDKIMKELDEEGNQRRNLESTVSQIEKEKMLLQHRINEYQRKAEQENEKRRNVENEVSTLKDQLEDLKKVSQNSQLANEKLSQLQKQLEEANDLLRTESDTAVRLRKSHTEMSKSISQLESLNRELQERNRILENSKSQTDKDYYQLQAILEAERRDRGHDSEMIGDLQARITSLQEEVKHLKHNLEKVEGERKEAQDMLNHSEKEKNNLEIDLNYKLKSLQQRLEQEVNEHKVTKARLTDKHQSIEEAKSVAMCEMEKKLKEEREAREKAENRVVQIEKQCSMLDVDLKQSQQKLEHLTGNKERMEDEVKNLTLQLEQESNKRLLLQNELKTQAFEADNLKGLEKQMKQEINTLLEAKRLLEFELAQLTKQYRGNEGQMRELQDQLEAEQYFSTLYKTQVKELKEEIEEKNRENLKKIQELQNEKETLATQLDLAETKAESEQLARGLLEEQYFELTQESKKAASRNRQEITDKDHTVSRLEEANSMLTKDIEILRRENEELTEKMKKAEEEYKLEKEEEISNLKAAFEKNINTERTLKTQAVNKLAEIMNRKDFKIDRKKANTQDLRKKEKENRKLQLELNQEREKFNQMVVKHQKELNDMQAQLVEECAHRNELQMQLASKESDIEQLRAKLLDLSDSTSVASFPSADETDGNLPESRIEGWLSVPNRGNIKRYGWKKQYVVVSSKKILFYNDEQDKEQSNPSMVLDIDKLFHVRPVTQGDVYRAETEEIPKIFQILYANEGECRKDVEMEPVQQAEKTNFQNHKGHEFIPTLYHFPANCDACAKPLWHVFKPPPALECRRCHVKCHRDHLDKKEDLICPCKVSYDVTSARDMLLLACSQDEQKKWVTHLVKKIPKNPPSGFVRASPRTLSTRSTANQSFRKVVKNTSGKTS
# Protein kinase C beta type (Homo sapiens), sequence (P05771 2-671 limits assumed): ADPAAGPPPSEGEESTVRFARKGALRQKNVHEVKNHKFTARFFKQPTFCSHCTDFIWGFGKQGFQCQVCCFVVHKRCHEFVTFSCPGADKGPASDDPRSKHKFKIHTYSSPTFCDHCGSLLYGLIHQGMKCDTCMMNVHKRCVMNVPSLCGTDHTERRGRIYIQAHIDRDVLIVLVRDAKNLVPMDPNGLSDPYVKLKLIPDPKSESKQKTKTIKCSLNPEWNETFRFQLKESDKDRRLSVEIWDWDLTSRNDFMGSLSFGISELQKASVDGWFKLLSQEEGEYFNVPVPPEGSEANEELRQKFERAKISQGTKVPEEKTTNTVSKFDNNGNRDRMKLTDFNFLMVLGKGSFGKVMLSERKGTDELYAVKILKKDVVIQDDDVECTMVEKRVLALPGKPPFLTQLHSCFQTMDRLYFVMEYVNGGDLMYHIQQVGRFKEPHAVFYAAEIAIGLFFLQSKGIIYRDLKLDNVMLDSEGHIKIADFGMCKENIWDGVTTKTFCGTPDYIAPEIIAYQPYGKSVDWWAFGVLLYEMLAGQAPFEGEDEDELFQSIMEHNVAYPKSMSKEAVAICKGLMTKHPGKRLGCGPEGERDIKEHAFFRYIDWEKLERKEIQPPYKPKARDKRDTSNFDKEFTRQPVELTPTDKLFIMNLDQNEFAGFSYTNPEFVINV
# Protein kinase C theta type (Homo sapiens), sequence (Q04759 whole entry, looked up): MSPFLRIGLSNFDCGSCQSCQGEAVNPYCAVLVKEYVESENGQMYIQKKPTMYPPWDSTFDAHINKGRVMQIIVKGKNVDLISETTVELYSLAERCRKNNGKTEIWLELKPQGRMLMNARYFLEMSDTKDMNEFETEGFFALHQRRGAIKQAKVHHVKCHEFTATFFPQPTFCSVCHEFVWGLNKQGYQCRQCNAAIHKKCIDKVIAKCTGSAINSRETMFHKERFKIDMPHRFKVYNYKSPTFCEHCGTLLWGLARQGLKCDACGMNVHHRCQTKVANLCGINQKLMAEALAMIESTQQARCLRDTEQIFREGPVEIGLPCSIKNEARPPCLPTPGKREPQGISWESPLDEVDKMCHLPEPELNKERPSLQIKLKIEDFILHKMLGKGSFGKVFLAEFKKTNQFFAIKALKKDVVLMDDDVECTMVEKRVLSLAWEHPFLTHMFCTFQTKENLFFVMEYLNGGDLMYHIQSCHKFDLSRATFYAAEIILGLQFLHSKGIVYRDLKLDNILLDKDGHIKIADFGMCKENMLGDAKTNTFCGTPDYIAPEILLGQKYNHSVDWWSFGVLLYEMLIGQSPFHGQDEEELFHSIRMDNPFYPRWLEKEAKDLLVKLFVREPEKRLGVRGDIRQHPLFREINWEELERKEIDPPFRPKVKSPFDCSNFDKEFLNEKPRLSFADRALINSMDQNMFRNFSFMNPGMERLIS
Compound,inhibition [1],inhibition [2],inhibition [3],inhibition [4],inhibition [5],inhibition [6],inhibition [7],inhibition [8],inhibition [9],inhibition [10],inhibition [11],inhibition [12],inhibition [13],inhibition [14],inhibition [15],inhibition [16],inhibition [17],inhibition [18],inhibition [19],inhibition [20]
CCOc1ccc2c(-c3ccnc(Nc4cc(OC)cc(C(F)(F)F)c4)n3)cnn2n1,1.98%,1.79%,-0.03%,0.28%,-0.68%,1.09%,3.36%,0.73%,0.65%,0.66%,0.81%,-0.03%,1.2%,0.85%,7.21%,0.36%,2.15%,0.62%,0.2%,-0.28%
Nc1ncnc2occ(-c3ccc(NC(=O)Nc4cc(C(F)(F)F)ccc4F)cc3)c12,4.25% and -2.46%,1.22% and 0.26%,2.9% and 0.4%,0.8% and -1.06%,-0.69% and -1.44%,0.86% and -0.64%,1.67% and 0.08%,1.55% and -2.08%,2.08% and -1.19%,1.19% and -0.28%,1.3% and 0.14%,2.15% and -1.96%,1.95% and -2.28%,2.47% and 0.31%,1.42% and 0.75%,1.4% and 0.27%,2.16% and 1.02%,0.81% and 0.1%,-1.13% and -0.05%,1.07% and 0.31%
